# In PubChem BioAssay (NCATS):
# Values joined by “and” are separate entries in the source; they are usually repeats but may differ in a detail not shown here. Equal values may be shown once. Results filed as inconclusive are left out. Where a call stands in place of a potency, no number is given. Values without a mark were called inactive. Active and inactive are the calls of the source. Calls follow the shape of the dose curve; as a rule, active = well fitted curve in the direction sought with a large enough effect; inconclusive = small, poorly fitted or top-dose-only effect, or another doubt; inactive = no such curve, though single readings can be large; an effect the other way counts as inactive or inconclusive.
# Key:
# [1] = Viability qHTS for spleen associated tyrosine kinase inhibitor (SYKi) drug resistant MV4-11 cells (AID 1963824); also: nearly all actives have a fitted effect of over 35% in size; also: potency is read from the fitted curve at half-maximal effect
# Procedure, shortened: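 SYK inhibitor-resistant MV4-11 AML cells, 500 per well, added to predispensed compounds and incubated 72 hr at 37 C, 5% CO2. Viability measured by CellTiter-Glo luminescence after 10 min at room temperature.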
# [2] = Cellular viability qHTS for adrenocortical cancer (ACC) cell line SW-13 (AID 1963989); conditions: SW-13 ACC cells viability, CellTiter-Glo, 48 h; activity (max response): stronger effect = lower value; also: nearly all actives have a fitted effect of over 65% in size; also: potency is read from the fitted curve at half-maximal effect;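 as to activity (max response): cells grown in serum-free medium with ITS supplement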
# Procedure, shortened: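 IC50 and maximal-response values come from four-parameter logistic fits of titration data. SW-13 cells in serum-free medium received compounds (up to 46 uM final) for 48 h before CellTiter-Glo luminescence.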
# [3] = Cellular viability qHTS for adrenocortical cancer (ACC) cell line NCI-H295R (AID 1963990); also: nearly all actives have a fitted effect of over 60% in size; also: potency is read from the fitted curve at half-maximal effect
# Procedure, shortened: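 Adrenocortical carcinoma cells, suspended at 300 000 cells/mL in serum-free DMEM plus ITS, rested overnight before pin transfer of compound. After two days' incubation, ATP-dependent luminescence was recorded and curve-fitted.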
# [4] = Quantitative highthroughput screen to assess conditional lethalithy of P12 Ichikawa cells grown in RPMI1640 with untreated serum (RPMI+s) (AID 1963881); conditions: Potency: viability; also: nearly all actives have a fitted effect of over 35% in size; also: potency is read from the fitted curve at half-maximal effect; as to Viability: series mostly up to about 46 µM
# Procedure, shortened: (§1)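 Each medium arm—HPLM with 10% dialyzed FBS, or RPMI1640 with 5 mM glucose and 10% untreated or dialyzed FBS—was screened against an 11-point, 3-fold compound titration for 48 h at 37 °C, with CellTiter-Glo luminescence as endpoint.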
# [5] = Quantitative highthroughput screen to assess conditional lethalithy of NOMO1 cells grown in Human Plasma-Like Medium with dialyzed fetal bovine serum (HPLM+ds) (AID 1963878); also: nearly all actives have a fitted effect of over 35% in size
# Procedure, shortened: as §1
# [6] = Quantitative highthroughput screen to assess conditional lethalithy of P12 Ichikawa cells grown in Human Plasma-Like Medium with dialyzed fetal bovine serum (HPLM+ds) (AID 1963879); conditions: Potency: viability; also: series mostly up to about 46 µM; nearly all actives have a fitted effect of over 35% in size
# Procedure, shortened: as §1
# [7] = Quantitative highthroughput screen to assess conditional lethalithy of P12 Ichikawa cells grown in RPMI1640 with dialyzed fetal bovine serum (RPMI+ds) (AID 1963880); conditions: Potency: P12-Ichikawa viability; also: nearly all actives have a fitted effect of over 35% in size; also: potency is read from the fitted curve at half-maximal effect
# Procedure, shortened: as §1
# [8] = Quantitative highthroughput screen to assess conditional lethalithy of SEM cells grown in RPMI1640 with unreated serum (RPMI+s) (AID 1963883); also: nearly all actives have a fitted effect of over 35% in size; also: potency is read from the fitted curve at half-maximal effect
# Procedure, shortened: as §1
# [9] = Quantitative highthroughput screen to assess conditional lethalithy of SEM cells grown in RPMI1640 with dialyzed fetal bovine serum (RPMI+ds) (AID 1963884); also: nearly all actives have a fitted effect of over 35% in size; also: potency is read from the fitted curve at half-maximal effect; as to Viability: series mostly up to about 46 µM
# Procedure, shortened: as §1
# [10] = Quantitative highthroughput screen to assess conditional lethalithy of SEM cells grown in Human Plasma-Like Medium with dialyzed fetal bovine serum (HPLM+ds) (AID 1963882)
# Procedure, shortened: as §1
# [11] = Quantitative highthroughput screen to assess conditional lethalithy of NOMO1 cells grown in RPMI1640 with dialyzed fetal bovine serum (RPMI+ds) (AID 1963877); also: series mostly up to about 46 µM; nearly all actives have a fitted effect of over 30% in size
# Procedure, shortened: as §1
smiles,measurement,setting,value
C[C@]12CC[C@H]3[C@@H](CCC4=CC(=O)CC[C@@]43C)[C@@H]1CC[C@@H]2C(=O)O,Potency,[1],inactive
same,activity (max response),[2],11.4%
same,Potency,[3],inactive
CC(C)(O)C(=O)Nc1ccc([N+](=O)[O-])c(C(F)(F)F)c1,Potency,[1],18.6 µM (active)
same,Potency,[4],8.33 µM (active)
same,activity (max response),[2],-7.23%
same,Potency,[3],inactive
COC1=C[C@@H]2[C@@H]3Cc4ccc(OC)c(O)c4[C@]2(CCN3C)CC1=O,Potency,[1],18.6 µM (active)
same,Potency,[5],inactive
same,Potency,[6],inactive
same,Potency,[7],inactive
same,Potency,[4],inactive
same,activity (max response),[2],-18.4%
same,Potency,[3],inactive
Cc1cc(O)ccc1Cl,Potency,[1],inactive
same,activity (max response),[2],10.8%
same,Potency,[3],inactive
CC(=O)NC1CCSC1=O (stereo unspecified),Potency,[1],inactive
same,activity (max response),[2],9.14%
same,Potency,[3],inactive
O=S(=O)(CC1CS1)c1ccc(Oc2ccccc2)cc1 (stereo unspecified),Potency,[1],10.5 µM (active)
same,activity (max response),[2],-6.36%
CC[C@H](O)C(C[C@H](C)N(C)C)(c1ccccc1)c1ccccc1,Potency,[1],inactive
same,activity (max response),[2],-19.9%
CCOC(=O)CC(SP(=S)(OC)OC)C(=O)OCC (stereo unspecified),Potency,[1],inactive
same,activity (max response),[2],13.7% and 6.35%
same,Potency,[3],inactive
CC[N+]1(C)CCCC(OC(=O)C(O)(c2ccccc2)c2ccccc2)C1 (stereo unspecified),Potency,[1],inactive
same,activity (max response),[2],0.735%
same,Potency,[3],inactive
C[C@]12COC(=O)C[C@@H]1CC[C@@H]1[C@@H]2CC[C@@]2(C)[C@H]1CC[C@]2(C)O,Potency,[1],inactive
same,activity (max response),[2],-23.6%
CC[C@@H](CO)NC(=O)[C@@H]1C=C2c3cccc4c3c(cn4C)C[C@H]2N(C)C1,Potency,[1],9.44 µM (active)
same,activity (max response),[2],-2.39%
same,Potency,[3],inactive
COP(=S)(OC)Oc1ccc(S(=O)(=O)N(C)C)cc1,Potency,[1],inactive
same,activity (max response),[2],-2.83%
same,Potency,[3],inactive
COc1cc(CCN)cc(OC)c1OC,Potency,[1],inactive
same,activity (max response),[2],-7.31%
same,Potency,[3],inactive
CNC(=O)c1ccc(N2C(=S)N(c3ccc(C#N)c(C(F)(F)F)c3)C(=O)C23CCC3)cc1F,Potency,[1],18.6 µM (active)
same,Potency,[7],inactive
same,Potency,[8],inactive
same,Potency,[3],inactive
CCOC(=O)Nc1ccc(NCc2ccc(F)cc2)cc1N,Potency,[1],18.6 µM (active)
same,Potency,[8],inactive
same,Potency,[9],inactive
same,activity (max response),[2],-1.78%
same,Potency,[3],inactive
C[C@H](Nc1ncnc2nc[nH]c12)c1nc2ccc(F)cc2c(=O)n1-c1ccccc1,Potency,[1],0.651 µM (active)
same,activity (max response),[2],-19.1%
same,Potency,[3],inactive
COc1cc(CC(C)N)cc2c1OCO2 (stereo unspecified),Potency,[1],inactive
same,activity (max response),[2],-21.8%
same,Potency,[3],inactive
Cc1cccc(C)c1NC(=O)CN1CCCC1=O,Potency,[1],inactive
same,Potency,[4],inactive
same,Potency,[10],inactive
same,activity (max response),[2],-5.06% and 4.95%
same,Potency,[3],inactive
C[C@]12CC[C@H]3[C@@H](CC[C@@]45O[C@H]4C(O)=C(C#N)C[C@]35C)[C@H]1CC[C@H]2O,Potency,[1],11.9 µM (active)
same,Potency,[8],18.7 µM (active)
same,activity (max response),[2],-2%
CC1=C2C[C@H]3[C@@H](CC=C4C[C@@H](O)CC[C@@]43C)[C@@H]2CC[C@]12O[C@@H]1C[C@H](C)CN[C@H]1[C@H]2C,Potency,[1],14.8 µM (active)
same,activity (max response),[2],-8.25%
same,Potency,[3],inactive
CC(C)NCC(O)c1ccccc1Cl (stereo unspecified),Potency,[1],inactive
same,activity (max response),[2],5.55%
same,Potency,[3],inactive
c1ccc2nc(N3CCNCC3)ccc2c1,Potency,[1],inactive
same,activity (max response),[2],-8.05%
same,Potency,[3],inactive
CC(C)[C@H]1C(=O)N[C@H](CO)Cc2c[nH]c3cccc(c23)N1C,Potency,[1],0.288 µM (active)
same,Potency,[6],inactive
same,Potency,[7],0.418 µM (active)
same,Potency,[4],0.372 µM (active)
same,Potency,[10],inactive
same,Potency,[9],inactive
same,Potency,[3],inactive
O=c1[nH]c2ccccc2n1CCCN1CCC(n2c(=O)[nH]c3cc(Cl)ccc32)CC1,Potency,[1],18.6 µM (active)
same,Potency,[11],inactive
same,Potency,[4],inactive
same,Potency,[10],inactive
same,activity (max response),[2],-19.5%
CC(=O)c1c(O)c(C)c(O)c(Cc2c(O)c3c(c(C(=O)/C=C/c4ccccc4)c2O)OC(C)(C)C=C3)c1O,Potency,[1],25.9 µM (active)
same,activity (max response),[2],-2.92%
same,Potency,[3],inactive
N#Cc1nn(-c2c(Cl)cc(C(F)(F)F)cc2Cl)c(N)c1S(=O)C(F)(F)F (stereo unspecified),Potency,[1],10.6 µM (active)
same,Potency,[2],5.8 µM (active)
same,Potency,[3],2.59 µM (active)
C=CC(=O)NCNC(=O)C=C,Potency,[1],inactive
same,activity (max response),[2],-0.888%
same,Potency,[3],inactive
C#CC1(O)CCC2C3CCC4=CC(=O)CCC4(C)C3CCC21C (stereo unspecified),Potency,[1],11.8 µM (active)
same,Potency,[11],inactive
same,Potency,[7],inactive
same,Potency,[4],inactive
same,Potency,[8],inactive
same,activity (max response),[2],9.7%
same,Potency,[3],inactive
Cn1cc(C2=C(c3cn(C4CCN(Cc5ccccn5)CC4)c4ccccc34)C(=O)NC2=O)c2ccccc21,Potency,[1],5.25 µM (active)
same,Potency,[6],inactive
same,Potency,[9],5.9 µM (active)
same,activity (max response),[2],-7.67% and -14.7%
same,Potency,[3],inactive
